According to PubChem BioAssay (NCI):
The panel holds about 83,000 compounds, 20% with a hit somewhere; the sample as a whole holds those more often.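 Percent growth is the endpoint: 0 to 100 indicates growth inhibition (40 means 60% inhibition), 0 means no net growth, and negative values indicate cell death.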 Calls of active or inactive are those of the source. How the source made its calls: active means growth percent below 10; inactive means the rest.

Columns and labels:
Experiment in all cases: NCI-60 one-dose screen, 48 h (100 = growth as untreated, 0 = no growth, -100 = all killed)
Conditions in all cases: 10 µM unless noted
[1] = test system: SR leukemia
[2] = test system: RPMI-8226 leukemia
[3] = test system: OVCAR-8 ovarian
[4] = test system: OVCAR-5 ovarian
[5] = test system: OVCAR-4 ovarian
[6] = test system: SK-OV-3 ovarian
[7] = test system: IGROV1 ovarian
[8] = test system: OVCAR-3 ovarian
[9] = test system: HS 578T breast
[10] = test system: NCI/ADR-RES ovarian

Measured: growth

CC(C)(C)c1cc(-c2nc3ccc(N4CCN(S(C)(=O)=O)CC4)cc3[nH]2)cc(C(C)(C)C)c1O
inactive: [1] 56.2% | [2] 79.5% | [3] 78.9% | [4] 105% | [5] 88.6% | [6] 79.5% | [7] 96.4% | [8] 98.8% | [9] 86.4% | [10] 93.1%

CCOC(=O)/C=C1\S/C(=N\Nc2cc(=O)[nH]c3ccc(Cl)cc23)N(c2ccccc2)C1=O
active: [1] 4.23% | [2] 3.83%
inactive: [3] 90.1% | [4] 111% | [5] 76.2% | [6] 102% | [7] 62.9% | [8] 71.4% | [9] 99.8% | [10] 101%

CCCCCOc1ccc(C(=O)/C(Br)=C/C(=O)O)cc1
inactive: [1] 91.9% | [2] 77.8% | [3] 114% | [4] 108% | [5] 105% | [6] 109% | [7] 85.6% | [8] 100% | [9] 102% | [10] 95%

CNC(=O)c1cc(Oc2ccc3nc(NC(C)=O)sc3c2)ccn1
inactive: [1] 85.4% | [2] 93.8% | [3] 99.9% | [4] 103% | [5] 95.9% | [6] 107% | [7] 104% | [8] 105% | [9] 107% | [10] 98.1%

Cc1ccc(-c2nc(/C=C3/C(=O)Nc4ccccc43)c3ccccn23)cc1
inactive: [1] 73.4% | [2] 79.3% | [3] 82% | [4] 80.5% | [5] 115% | [6] 92.6% | [7] 22.9% | [8] 119% | [9] 85.7% | [10] 75.6%

CCO/C=N/C1=C(C#N)C(c2ccc(OC)cc2)c2sc3c(F)cccc3c2O1 (stereo not given)
inactive: [1] 25.5% | [3] 36.5% | [4] 63.8% | [5] 64.8% | [6] 49.6% | [7] 44.4% | [10] 16.9%
active: [2] 7.6% | [8] 8.12% | [9] 4.04%

O=c1oc2ccccc2cc1C1=NN=C(SCc2ccccc2)SC1
inactive: [1] 89.4% | [2] 98.7% | [3] 101% | [4] 105% | [5] 88.9% | [6] 97.8% | [7] 101% | [8] 103% | [9] 103% | [10] 105%

CC1(C)CC[C@]2(c3nnc(-c4ccncc4)o3)CC[C@H]3C(=CC[C@H]4[C@@]3(C)CC[C@H]3C(C)(C)C(=O)CC[C@]43C)[C@@H]2C1
inactive: [1] 17% | [2] 19.2% | [3] 86.9% | [4] 96.1% | [5] 70.1% | [6] 82.9% | [7] 71.9% | [8] 45% | [9] 82.4% | [10] 82%

CCOC(=O)c1c(C)c2c(n1C)CSc1cc(C(=O)c3ccccc3)c(=O)[nH]c1-2
inactive: [1] 88.3% [100 µM] | [2] 82.3% [100 µM] | [3] 106% [100 µM] | [4] 95.8% [100 µM] | [5] 92.4% [100 µM] | [6] 99.4% [100 µM] | [7] 104% [100 µM] | [8] 108% [100 µM] | [9] 90.8% [100 µM] | [10] 91.6% [100 µM]

CCN(CC)CCOc1ccc(C(=C(C)c2ccc(Cl)cc2)c2ccc(OCCN(CC)CC)cc2)cc1
active: [1] -54.4% | [2] -49.8% | [3] -47.1% | [4] -84.1% | [5] -62.1% | [6] -79.9% | [7] -86.9% | [8] -70.5% | [9] -52.5% | [10] -68.2%

Clc1ccc(CNc2c3ccccc3nc3ccccc23)cc1
inactive: [3] 31.9% | [4] 50.5% | [5] 33.1% | [6] 60% | [7] 31.7% | [8] 51.1% | [9] 53.8% | [10] 36.7%
active: [1] 2.32% | [2] 8.02%

CCn1c(=S)sc2c(Nc3ccc(F)cc3)nc(-c3cccnc3)nc21
inactive: [1] 95.6% | [2] 88% | [3] 43.7% | [4] 85.8% | [6] 56.6% | [7] 75.3% | [8] 78.7% | [9] 49% | [10] 55.4%
active: [5] -12%
